Assay outcomes deposited in PubChem BioAssay by several laboratories.
Hits are enriched below; roughly 3.5% of the tested compounds scored in any of these assays.
BoNT-F LC inh = BoNT/F light chain protease inhibitors, primary screen, biochemical, flow cytometry, MLPCN library | AID 588497, 2011 | actives 0.22% (n = 360,000) | Botulinum neurotoxin type F light chain protease (Clostridium botulinum) | Multiplex microsphere protease cleavage assay | inhibition, % at 10 µM; in the data active = inhibition above about 35%, passing the limit was not always enough; inconclusive = no clear call, values can overlap the other calls
Anthrax LF prot = Bacillus anthracis LF protease inhibitors, primary screen, biochemical, multiplex microsphere, MLPCN library; AID 588501, 2011; multiplex microsphere protease cleavage assay; Lethal factor (Bacillus anthracis), P15917; actives 0.12% (n = 360,000); inhibition, % at 10 µM
Autofluor counter = compound fluorescence in toxin protease inhibitor counterscreen. actives 3.1% (n = 360,000). fluorescence intensity (concentration not given with the values). compound autofluorescence counterscreen, microsphere flow cytometry; active compounds read high; in the data active = fluorescence intensity above about 16000; inconclusive = no clear call, values can overlap the other calls
SARS 3CLpro inh = SARS-CoV 3CLpro protease inhibitors, primary screen, biochemical, quenched FRET | recombinant SARS-CoV 3CLpro, quenched FRET peptide cleavage | actives 0.14% (n = 290,000) | Replicase polyprotein 1ab (Severe acute respiratory syndrome coronavirus), P0C6X7 | AID 1706, 2009 | inhibition, % at 6 µM; in the data active = inhibition above about 12%
BoNT A protease = BoNT/A light chain protease inhibitors, primary screen, biochemical, flow cytometry, MLPCN library. actives 0.17% (n = 360,000). AID 588499, 2011. multiplex microsphere protease substrate cleavage. inhibition, % at 10 µM
Numbers stand for hits; - = inactive; ? = inconclusive; . = no result given. Cut-off read from the data, not from the text of the source, unless noted: active = inhibition above about 30%; inconclusive = no clear call, values can overlap the other calls; inactive = below that.

SMILES	BoNT-F LC inh	Anthrax LF prot	Autofluor counter	SARS 3CLpro inh	BoNT A protease
CCCCn1c(N)c(Sc2ccc([N+](=O)[O-])cc2)c(=O)[nH]c1=O	-	-	-	-	-
c1ccc(-c2cn3c(n2)CCC3)cc1	-	-	-	-	-
COc1ccccc1-c1cc2c(c3c1ccn3C)C1CCC2O1 (centres undefined)	-	-	-	.	-
CC(C)N1C(=O)C2(OCCCO2)c2cc(Br)ccc21	-	-	-	-	-
COc1cccc(C(=O)CN(C(=O)c2ccc(Cl)c(Cl)c2)N2C(=O)c3ccccc3C2=O)c1	-	-	16849	-	?
Fc1ccc(CN2CCCCCCC2)c(F)c1	-	-	-	-	-
O=C(CSc1nnc(-c2ccccc2Cl)o1)Nc1ccc2c(c1)OCCO2	-	-	19436	-	-
Cc1cc2cc(C=O)c(Cl)nc2cc1C	-	-	17857	-	-
O=C(Nc1c(F)cccc1F)C1CCN(C(=O)c2cccs2)CC1	-	-	-	-	-
CCN(CC)C(=O)CSc1nnc(-c2ccccc2)n1N	-	-	21307	-	-
Cc1ccc(CSCCNC(=O)c2ccc(Cl)c(S(=O)(=O)N3CCOCC3)c2)cc1	-	-	20110	-	-
CCN1CCN(c2oc(-c3ccc([N+](=O)[O-])cc3)nc2C#N)CC1	-	-	-	-	-
CN1CCN(c2ccc([N+](=O)[O-])cc2NC(=O)c2cccs2)CC1	-	-	-	-	-
O=C(O)c1cccc(NS(=O)(=O)/C=C/c2ccccc2)c1	-	-	19766	-	-
CCc1nc(C)cc(N)c1OCc1ccccc1	-	-	17332	-	-
CCCCn1nnnc1C1(C)CCC(=O)N1Cc1ccco1 (centres undefined)	-	-	-	.	-
CCOC(=O)Cc1csc(NS(C)(=O)=O)n1	-	-	-	-	-
O=C(CNC(=O)c1cccs1)N/N=C/c1ccc(Cl)cc1	-	-	-	-	-
CCOc1cccc(C(=O)Nc2cccc(NC(=O)c3ccco3)c2)c1	-	-	-	-	-
Cc1ccc(-c2csc(N/N=C/c3ccco3)n2)cc1	-	-	23231	-	-
COc1cccc(C2NC(=O)c3ccccc3O2)c1OC (centres undefined)	-	-	18893	-	?
CCOc1cc(-c2noc(CCC(=O)NC3CCCCC3)n2)ccc1OC	-	-	-	-	-
CCNC(=O)C(C)Oc1ccc(Cl)cc1Cl (centres undefined)	-	-	-	-	-
Cc1cc(C(=O)NNc2ccccc2F)no1	.	.	.	-	.
CN(c1ccccc1)c1ccc(/C=C/[N+](=O)[O-])cc1	-	-	-	-	70
SMILES	BoNT-F LC inh	Anthrax LF prot	Autofluor counter	SARS 3CLpro inh	BoNT A protease
O=C(NCc1ccncc1)[C@@H]1CCCN1C(=O)[C@@H]1CCCN1C(=O)c1cccs1	-	-	-	.	-
O=C(Nc1ccccc1C(=O)N1CCCCC1)C1CCCCC1	-	-	22702	-	-
Cc1c(C(=O)Nc2c(C)n(C)n(-c3ccccc3)c2=O)oc2ccccc12	-	-	-	-	-
Clc1ccccc1CSc1snnc1-c1ccccc1	-	-	20983	-	?
CC(NC(=O)/C(C#N)=C/c1ccc(Cl)c([N+](=O)[O-])c1)c1ccccc1 (centres undefined)	.	.	.	-	.
CCN(CC)S(=O)(=O)c1ccc(C(=O)NCc2nnc(SCC(=O)OC)n2C)cc1	-	-	18096	-	-
CC(C)C(NS(=O)(=O)c1cccs1)C(=O)NCc1ccccc1Cl (centres undefined)	-	-	-	-	-
O=S(=O)(c1ccccc1)c1cnn(-c2ccccc2)c1-c1ccc(Cl)cc1	-	-	22953	-	?
Cc1ccc(C)c(S(=O)(=O)NCc2ccc(C(=O)N3CCCCCC3)cc2)c1	-	-	-	-	-
c1ccc(C2=Nn3c(nnc3-c3cccnc3)SC2)cc1	-	-	22262	-	-
CCC(c1nc2ccccc2c(=O)n1CCCn1ccnc1)N1C(=O)c2ccccc2C1=O (centres undefined)	-	-	-	-	-
COc1ccc(CNC(=O)CSc2nnc(-c3ccc(NC(C)=O)cc3)n2C)cc1	-	-	17726	-	-
Cc1nn(-c2cccc(C(F)(F)F)c2)c(=O)c2ccccc12	-	-	-	-	-
CCOC(=O)c1cc(CC)sc1NC(=O)Cc1ccccc1	-	-	20942	-	?
CCOC(=O)c1c(NC(=S)Nc2ccccc2)sc2c1CCN(CC)C2	-	31.0	-	-	-
Cc1ccc(-c2nnn(C(C)C(=O)N3c4ccccc4CCc4ccccc43)n2)cc1 (centres undefined)	-	-	-	-	-
Cc1ccc(C(=O)C[n+]2cc(-c3ccc(C)cc3)n3c2CCCCC3)cc1	-	-	22561	-	-
N#CC(C#N)=C1C=C2C=C(N3CCCCCC3)CCC2CC1 (centres undefined)	177	84	97979	-	48
CCc1ccc(C(=O)N2CCCC2)s1	-	-	16597	-	?
CCOc1ccc2nc(NC(=O)Nc3ccccc3)sc2c1	-	-	-	-	-
Cc1cccc(C(=O)c2cnc3ccccc3c2-c2ccccc2)c1	-	-	-	-	-
CCCNC(=O)N[C@@H](Cc1ccccc1)C(=O)OC	-	-	22925	-	?
Cc1cc(=O)[nH]c(N2CCc3ccccc3C2)n1	-	-	25748	-	-
COc1cc(C(=O)Nc2sc3c(c2C(=O)NCc2ccco2)CCCC3)cc(OC)c1OC	-	-	-	-	-
O=C(NC1CCCCC1)N1CCCC(c2nc3ccccc3[nH]2)C1 (centres undefined)	-	-	-	-	-
SMILES	BoNT-F LC inh	Anthrax LF prot	Autofluor counter	SARS 3CLpro inh	BoNT A protease
CCOC(=O)Cn1nc(C)n(-c2c(C)cccc2C)c1=O	-	-	-	-	-
CCN(CC(=O)NCc1cccs1)C(=O)CN(C)S(=O)(=O)c1ccc(C)cc1	-	-	-	.	-
Cc1cc2c(c(=O)n1CCCn1ccnc1)C(c1ccco1)C(C#N)=C(N)O2 (centres undefined)	-	-	22337	-	-
O=C(COC(=O)c1ccc(Br)o1)Nc1nc2ccccc2s1	-	-	16288	-	-
O=C(CN1C(=O)C2(OCCO2)c2ccccc21)c1ccc(Cl)cc1	-	-	16345	-	?
CC(NS(=O)(=O)c1ccc(Cl)cc1)C(c1cccs1)N1CCN(C)CC1 (centres undefined)	-	-	-	-	-
CCOC(=O)N1CCN(c2cc(=O)n(-c3ccccc3Cl)c(=O)[nH]2)CC1	-	-	-	-	-
O=C(CSc1nnnn1-c1ccc(Cl)cc1)NC(=O)Nc1ccc2c(c1)OCCO2	-	-	-	-	-
